Our source for the Potency values is PubChem BioAssay (NCATS).

Results filed as inconclusive are left out. Where a call stands in place of a potency, no number is given. Calls of active or inactive are those of the source. The call rests on the fitted dose curve; in most records, active means well fitted cell-killing curve with a large enough effect; inconclusive means small, poorly fitted or top-dose-only effect; inactive means flat fitted curve, though single readings scatter.
Potency means the concentration at half of the fitted maximal effect.

The first experiment in a line: Cell Viability - LYMP2-012 (AID 982).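 Further: cellular ATP by luciferase luminescence where a drop means cytotoxicity; cells exposed to compound for one day before reading; nearly all actives have a fitted effect of over 55% in size.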 Particulars: LYMP2-012 lymphoblastoid cell viability qHTS; series mostly up to 92.2 µM. In general terms: qHTS replaces the single test concentration by a dilution series.
As to `Cc1cc(Nc2ccc(O)cc2)ccc1N`, the Potency is 39.8 µM (active).

Turning to `CN(C)c1ccc(C2(c3ccc(N(C)C)cc3)OC(=O)c3cc(N(C)C)ccc32)cc1`, the Potency result was “inactive”.

As for `O=C(OCC(COC(=O)c1ccccc1)(COC(=O)c1ccccc1)COC(=O)c1ccccc1)c1ccccc1`, the Potency result is “inactive”.

Regarding `CC(=O)Nc1ccc(C(=O)CCl)cc1`, the Potency is 5.01 µM (active).

Take `Nc1ccc2cc3ccccc3cc2c1`: the Potency entry is “inactive”.

Regarding `c1ccc2c(c1)-c1cccc3c1c-2cc1ccccc13`, the Potency result is “inactive”.

Turning to `O=C=Nc1ccc(Cc2ccc(N=C=O)cc2)cc1`, the Potency entry is “inactive”.

With `O=[N+]([O-])c1cc([N+](=O)[O-])c2ccc(S(=O)(=O)O)cc2c1O`, the Potency entry is “inactive”.

As to `Cc1cc(O)c(C(C)(C)C)cc1Sc1cc(C(C)(C)C)c(O)cc1C`, the Potency is 39.8 µM (active).

As to `CCC(C)Nc1ccc(NC(C)CC)cc1` (stereo not given), the Potency is 3.98 µM (active).

On to `CNc1ccc(O)cc1`, for which the Potency is 3.98 µM (active).

Regarding `C=CC(=O)OCCOCCOC(=O)C=C`, the Potency was 12.6 µM (active).

Regarding `Oc1ccc2cc(SSc3ccc4cc(O)ccc4c3)ccc2c1`, the Potency was 50.1 µM (active).

In the case of `c1ccc2c(c1)ccc1cc3c(ccc4ccccc43)cc12`, the Potency entry was “inactive”.

Turning to `C=C(C)c1ccccc1`, the Potency entry is “inactive”.

For `O=C1OC(O)C(C(Cl)Cl)=C1Cl` (stereo not given), the Potency is 20 µM (active).

A short description of the next experiment: Cell Viability - LYMP2-014 (AID 983).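 Further: cells exposed to compound for 24 h at 37 °C; nearly all actives have a fitted effect of over 50% in size.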 The conditions noted are these: LYMP2-014 lymphoblastoid cells, viability qHTS; series mostly up to 92.2 µM. The method, boiled down:
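LYMP2-014 human lymphoblastoid cells, 2500/well, treated 24 h at 37 C in complete medium; viability by CellTiter-Glo ATP luminescence after 30 min at room temperature. AC50 from Hill fits of qHTS concentration-response; tetraoctylammonium bromide positive control.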
`Cc1cc(Nc2ccc(O)cc2)ccc1N`: the Potency was 50.1 µM (active).

For `CN(C)c1ccc(C2(c3ccc(N(C)C)cc3)OC(=O)c3cc(N(C)C)ccc32)cc1`, the Potency entry is “inactive”.

For `CO[C@H]1/C=C/O[C@@]2(C)Oc3c(C)c(O)c4c(O)c(c5c(c4c3C2=O)NC2(CCN(CC(C)C)CC2)N=5)=NC(=O)/C(C)=C\C=C\[C@H](C)[C@H](O)[C@@H](C)[C@@H](O)[C@@H](C)[C@H](OC(C)=O)[C@@H]1C`, the Potency entry was “inactive”.

`O=C(OCC(COC(=O)c1ccccc1)(COC(=O)c1ccccc1)COC(=O)c1ccccc1)c1ccccc1`: the Potency entry is “inactive”.

Regarding `CC(=O)Nc1ccc(C(=O)CCl)cc1`, the Potency was 7.94 µM (active).

On to `Nc1ccc2cc3ccccc3cc2c1`, for which the Potency result was “inactive”.

Turning to `c1ccc2c(c1)-c1cccc3c1c-2cc1ccccc13`, the Potency entry was “inactive”.

Regarding `O=C=Nc1ccc(Cc2ccc(N=C=O)cc2)cc1`, the Potency result was “inactive”.

`O=[N+]([O-])c1cc([N+](=O)[O-])c2ccc(S(=O)(=O)O)cc2c1O`: the Potency entry was “inactive”.

Regarding `Cc1cc(O)c(C(C)(C)C)cc1Sc1cc(C(C)(C)C)c(O)cc1C`, the Potency was 39.8 µM (active).

For `CCC(C)Nc1ccc(NC(C)CC)cc1` (stereo not given), the Potency was 5.01 µM (active).

Regarding `CNc1ccc(O)cc1`, the Potency was 6.31 µM (active).

Regarding `C=CC(=O)OCCOCCOC(=O)C=C`, the Potency was 20 µM (active).

Turning to `O=C1OC2(c3cc(Br)c(O)c(Br)c3Oc3c2cc(Br)c(O)c3Br)c2c(Cl)c(Cl)c(Cl)c(Cl)c21`, the Potency result was “inactive”.

On to `c1ccc2c(c1)ccc1cc3c(ccc4ccccc43)cc12`, for which the Potency entry is “inactive”.

Consider `C=C(C)c1ccccc1`, for which the Potency entry is “inactive”.

In the case of `O=C1OC(O)C(C(Cl)Cl)=C1Cl` (stereo not given), the Potency was 25.1 µM (active).

The nature of a further experiment: Cell Viability - LYMP2-016 (AID 984).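 Further: cells exposed to compound for 24 hours at 37 °C; nearly all actives have a fitted effect of over 55% in size.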 Particulars: LYMP2-016 lymphoblastoid cell viability, qHTS; series mostly up to 92.2 µM. The method, boiled down: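 Cells were seeded at 2500 per well and rested 5 hr before a 24 hr compound exposure at 37 C. Viability was then gauged as cellular ATP by luciferase luminescence, with AC50 values fitted to the Hill equation.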
With `Cc1cc(Nc2ccc(O)cc2)ccc1N`, the Potency is 50.1 µM (active).

Consider `CN(C)c1ccc(C2(c3ccc(N(C)C)cc3)OC(=O)c3cc(N(C)C)ccc32)cc1`, for which the Potency entry is “inactive”.

For `O=C(OCC(COC(=O)c1ccccc1)(COC(=O)c1ccccc1)COC(=O)c1ccccc1)c1ccccc1`, the Potency entry is “inactive”.

As for `CC(=O)Nc1ccc(C(=O)CCl)cc1`, the Potency is 7.94 µM (active).

With `Nc1ccc2cc3ccccc3cc2c1`, the Potency result was “inactive”.

As to `c1ccc2c(c1)-c1cccc3c1c-2cc1ccccc13`, the Potency result was “inactive”.

With `O=C=Nc1ccc(Cc2ccc(N=C=O)cc2)cc1`, the Potency entry is “inactive”.

As for `O=[N+]([O-])c1cc([N+](=O)[O-])c2ccc(S(=O)(=O)O)cc2c1O`, the Potency result was “inactive”.

Turning to `Cc1cc(O)c(C(C)(C)C)cc1Sc1cc(C(C)(C)C)c(O)cc1C`, the Potency was 50.1 µM (active).

Regarding `CCC(C)Nc1ccc(NC(C)CC)cc1` (stereo not given), the Potency is 5.01 µM (active).

On to `CNc1ccc(O)cc1`, for which the Potency was 7.94 µM (active).

On to `C=CC(=O)OCCOCCOC(=O)C=C`, for which the Potency was 20 µM (active).

On to `O=C1OC2(c3cc(Br)c(O)c(Br)c3Oc3c2cc(Br)c(O)c3Br)c2c(Cl)c(Cl)c(Cl)c(Cl)c21`, for which the Potency result is “inactive”.

Consider `c1ccc2c(c1)ccc1cc3c(ccc4ccccc43)cc12`, for which the Potency entry was “inactive”.

In the case of `C=C(C)c1ccccc1`, the Potency entry was “inactive”.

`O=C1OC(O)C(C(Cl)Cl)=C1Cl` (stereo not given): the Potency was 25.1 µM (active).

A further experiment can be described thus: Cell Viability - LYMP2-020 (AID 986).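 Further: cells exposed to compound for 24 h at 37 °C; nearly all actives have a fitted effect of over 55% in size.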 Particulars: series mostly up to 92.2 µM. An outline of the steps: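 Human lymphoblastoid LYMP2-020 cells (2500/well) preincubated 5 h at 37 C, then treated 24 h at 37 C. Viability measured as intracellular ATP by CellTiter-Glo luminescence after 30 min at room temperature; AC50 from Hill fits.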
Turning to `Cc1cc(Nc2ccc(O)cc2)ccc1N`, the Potency is 39.8 µM (active).

As for `CN(C)c1ccc(C2(c3ccc(N(C)C)cc3)OC(=O)c3cc(N(C)C)ccc32)cc1`, the Potency entry is “inactive”.

For `O=C(OCC(COC(=O)c1ccccc1)(COC(=O)c1ccccc1)COC(=O)c1ccccc1)c1ccccc1`, the Potency result was “inactive”.

On to `CC(=O)Nc1ccc(C(=O)CCl)cc1`, for which the Potency is 5.01 µM (active).

In the case of `Nc1ccc2cc3ccccc3cc2c1`, the Potency entry is “inactive”.

For the compound `c1ccc2c(c1)-c1cccc3c1c-2cc1ccccc13`, the Potency entry is “inactive”.

With `O=C=Nc1ccc(Cc2ccc(N=C=O)cc2)cc1`, the Potency result is “inactive”.

For `O=[N+]([O-])c1cc([N+](=O)[O-])c2ccc(S(=O)(=O)O)cc2c1O`, the Potency result is “inactive”.

In the case of `Cc1cc(O)c(C(C)(C)C)cc1Sc1cc(C(C)(C)C)c(O)cc1C`, the Potency was 31.6 µM (active).

On to `CCC(C)Nc1ccc(NC(C)CC)cc1` (stereo not given), for which the Potency is 5.01 µM (active).

On to `CNc1ccc(O)cc1`, for which the Potency is 3.98 µM (active).

Take `C=CC(=O)OCCOCCOC(=O)C=C`: the Potency was 15.8 µM (active).

For `O=C1OC2(c3cc(Br)c(O)c(Br)c3Oc3c2cc(Br)c(O)c3Br)c2c(Cl)c(Cl)c(Cl)c(Cl)c21`, the Potency entry is “inactive”.

In the case of `c1ccc2c(c1)ccc1cc3c(ccc4ccccc43)cc12`, the Potency entry was “inactive”.

For `C=C(C)c1ccccc1`, the Potency entry is “inactive”.

As to `O=C1OC(O)C(C(Cl)Cl)=C1Cl` (stereo not given), the Potency is 25.1 µM (active).
